In PubChem BioAssay AID818 (SRMLSC, 2007):
In all, about 140,000 compounds went through this assay and about 2,100 (1.5%) were called active.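 The calls were made as follows: active = viability at or under a set limit, the compound median less 4 SD (cut at about 6% in these data); inactive = the rest.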 This excerpt belongs to a sample that is enriched for actives.

Experiment: primary screen for suppressors of beta-catenin knockout HCT116 cell growth, colon tumor, human (AID 818);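 also: 0% = Hyamine 1622 control at 20 µM and 100% = untreated cell control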
Conditions: CellTiter-Glo, 60 h, at 10 µM, stronger effect = lower value

Row | Structure (SMILES) | viability
1 | CSc1ccc(/C=N/NC(=O)c2cccc(Cl)c2)cc1 | 84.1% (inactive)
2 | COc1cccc(CNCCc2c[nH]c3ccccc23)c1OCc1ccccc1F | 0.88% (active)
3 | Cc1cc(NC(=O)CCC(=O)N(c2ccccc2)C(C(=O)NC2CCCC2)c2ccncc2)no1 (configuration not stated) | 80% (inactive)
4 | C=CCn1c(SCc2ccc(Cl)c(Cl)c2)nnc1C(CO)NC(=O)c1ccc(OC)cc1 (configuration not stated) | 90.7% (inactive)
5 | Cc1nc2ccccc2cc1O | 92.2% (inactive)
6 | COc1ccccc1/C=N\Nc1cc(C)nc(-n2nc(C)cc2C)n1 | 3.9% (active)
7 | COc1cccc2sc(NNC(=O)c3nc4ccccc4s3)nc12 | 14.9% (inactive)
8 | O=C(CN1C(=O)C2C3CCC(C3)C2C1=O)Oc1ccc2ccccc2c1 (configuration not stated) | 85.5% (inactive)
9 | COCCn1c(SCC(=O)Nc2ccc3c(c2)CCC3)nc2ccccc2c1=O | 81.5% (inactive)
10 | Cc1ccc(S(=O)(=O)N(Cc2ccc(Cl)cc2)c2ccccc2C(=O)NCc2cccnc2)cc1 | 81.5% (inactive)
11 | COc1ccccc1N1CCN(Cc2nnnn2CCc2ccccc2)CC1 | 82.5% (inactive)
12 | CC(C)[C@H](NC(=O)c1ccc(F)cc1)C(=O)OCC(=O)NC(=O)c1cccn1C | 93.5% (inactive)
13 | CC1=C(C)CC(C(=O)NNC(=O)c2ccccc2O)C(C(=O)O)C1 (configuration not stated) | 5.74% (active)
14 | C=C1c2cc(CC)ccc2NC(=O)N1c1ccc(C)cc1 | 98.3% (inactive)
15 | COc1cccc(-n2c(SCC(=O)c3c[nH]c4ccccc34)nc3ccccc3c2=O)c1 | 73.3% (inactive)
16 | Cc1ccc(/C=N\n2c(-c3ccccc3)n[nH]c2=S)s1 | 94.7% (inactive)
17 | CCOc1ccc(C(=O)Nc2cccc(SC)c2)cc1 | 86.8% (inactive)
18 | COc1ccccc1N1CCN(C(=O)C(=O)N/N=C/c2ccccc2F)CC1 | 104% (inactive)
19 | COC(=O)c1ccc(C(=O)OC)c(NC(=S)N2CCN(c3cc(Cl)ccc3C)CC2)c1 | 92.1% (inactive)
20 | N#CC1=C(N)Oc2c(sc3ccccc23)C1c1ccco1 (configuration not stated) | 3.24% (active)
21 | Cc1cc2oc(=O)cc(CN3CCN(S(=O)(=O)c4cccs4)CC3)c2cc1C(C)C | 76.9% (inactive)
22 | O=C(COC(=O)c1cc([N+](=O)[O-])ccc1NCc1ccccc1)NC1CCCCC1 | 45.6% (inactive)
23 | O=C1/C(=C\c2cccnc2)CN(Cc2ccccc2)C/C1=C\c1cccnc1 | 5.51% (active)
24 | CCC(C(=O)OCC(=O)Nc1ccccc1-c1ccccc1)c1ccccc1 (configuration not stated) | 92.8% (inactive)
25 | CCOc1cc(N2CCOCC2)c(OCC)cc1NC(=O)COc1cccc2cccnc12 | 4.29% (active)

Row | Structure (SMILES) | viability
26 | CCC(C)C(=O)Nc1cc([N+](=O)[O-])ccc1Cl (configuration not stated) | 96.4% (inactive)
27 | COc1ccc(-n2c(=S)[nH]c3sc4c(c3c2=O)CCc2ccccc2-4)cc1 | 81% (inactive)
28 | O=C(NCCOCc1ccc(Cl)cc1)c1ncn[nH]1 | 93% (inactive)
29 | Cc1cc(C)c2nc(SCCC#N)nc(C)c2c1 | 109% (inactive)
30 | S=C1SCN(CCN2CCOCC2)CN1Cc1ccccc1 | 20.5% (inactive)
31 | COc1ccc(NS(=O)(=O)c2ccc(NC(=S)NC(=O)/C=C/c3ccc(C)cc3)cc2)nn1 | 84.3% (inactive)
32 | COc1cc(OC)cc(C(=O)N[C@H](C(=O)OCC(=O)NC(C)c2ccccc2)C(C)C)c1 (some centres not stated) | 83.7% (inactive)
33 | O=S(=O)(NCC1CCCO1)c1cnc(Cl)c(Cl)c1 (configuration not stated) | 69.3% (inactive)
34 | CC(C)(C)c1ccc(C(=O)CSc2ncn[nH]2)cc1 | 94.5% (inactive)
35 | O=C(/C=C/c1ccccc1)c1ccccc1O | 83.6% (inactive)
36 | CCOc1cc(/C=N/NC(=O)OC)ccc1OCCSc1ccc(Cl)cc1 | 93.9% (inactive)
37 | CC(=O)N1CCN(c2cccc(C)c2C)CC1 | 99.9% (inactive)
38 | Oc1c(CN2CCN(c3ccc(F)cc3)CC2)cc(Cl)c2cccnc12 | 3.91% (active)
39 | COC1=CCC2([N+](=O)[O-])CN(CC(=O)O)CC1([N+](=O)[O-])C2 (configuration not stated) | 99% (inactive)
40 | COC(=O)Cn1c(=NC(=O)c2cc(OC)c(OC)c(OC)c2)sc2cc(OC)ccc21 | 81.5% (inactive)
41 | Cc1nc2c(C(=O)NCc3cccs3)cnn2c(C)c1Cc1ccc(F)cc1 | 83.5% (inactive)
42 | COc1ccc(C(=O)Nc2c(Cl)cc(Cl)cc2C(=O)N2CCC(C)CC2)cc1 | 77.2% (inactive)
43 | COc1cccc2sc(Nc3nc(C)c(C(C)=O)s3)nc12 | 5.29% (active)
44 | COc1ccc(/C=C/C(=O)c2cc(Br)ccc(=O)c2O)cc1 | 11.3% (inactive)
45 | CCn1c(/C=C/c2ccc([N+](=O)[O-])o2)nc2ccccc2c1=O | 2.56% (active)
46 | O=C(Cn1nnc(-c2ccccc2)n1)N/N=C/c1ccc(-c2ccc(Cl)cc2)o1 | 80.7% (inactive)
47 | COC(=O)c1cc(NC(=O)Cc2ccccc2[N+](=O)[O-])ccc1Cl | 80.7% (inactive)
48 | COc1ccc(C(C(=O)NC2CCCCC2)N(C(=O)Cc2c[nH]c3ccccc23)c2ccccc2)cc1OC (configuration not stated) | 63.4% (inactive)
49 | Cc1[nH]n(-c2ccccc2)c(=O)c1/C=N/NC(=O)c1ccoc1C | 3.98% (active)
50 | c1ccc(C2CNCc3c2ccc2ccccc32)cc1 (configuration not stated) | 11.3% (inactive)

Row | Structure (SMILES) | viability
51 | Cc1c(Cl)cccc1NC(=O)Nc1ccc(C(=O)N2CCCC2)cc1 | 70.1% (inactive)
52 | C=CCc1cccc2cc(C(=O)OCC)c(=O)oc12 | 97.7% (inactive)
53 | CCn1ncc(CNC(=O)C2(C)CC2(Br)Br)c1C (configuration not stated) | 94.3% (inactive)
54 | CN(C)S(=O)(=O)c1cccc(NC(=S)N/N=C/C(=O)c2ccccc2)c1 | 6.06% (active)
55 | Cc1nc(-c2ccc(NC(=O)c3cccs3)cc2)cs1 | 67% (inactive)
56 | COc1ccc(NC(=S)NCc2cccs2)c(OC)c1 | 96% (inactive)
57 | O=C(O)C1CC=C(Cl)CC1C(=O)NCc1ccccc1 (configuration not stated) | 90% (inactive)
58 | N#Cc1cccc(NC(=O)COC(=O)c2ccccc2C(=O)c2ccc(Cl)c([N+](=O)[O-])c2)c1 | 3.2% (active)
59 | Cc1cc(C)c(C#N)c(SCC(=O)NN2CC(=O)N(c3ccccc3F)CC2=O)n1 | 99.8% (inactive)
60 | Clc1cccc(CN2COc3c(cc(Cl)c4cccnc34)C2)c1 | 3.67% (active)
61 | Cc1cc(Nc2ccccc2)n(C(=O)c2ccc(N)cc2)n1 | 85.7% (inactive)
62 | Cc1c(Cl)c([N+](=O)[O-])nn1CCCC(=O)Nc1cc(Cl)ccc1Cl | 91.2% (inactive)
63 | O=C(/C=C/c1ccc(Cl)cc1Cl)c1cccnc1 | 0.88% (active)
64 | Cc1cc(C)c2c(n1)sc1c(=O)n(-c3ccccc3)c(=O)[nH]c12 | 95.9% (inactive)
65 | CCNS(=O)(=O)c1ccc(NC(=O)c2cncc(Br)c2)cc1 | 97.6% (inactive)
66 | O=C(NC(=S)Nc1ccc2oc(=O)ccc2c1)c1ccc(-c2cccc(Cl)c2Cl)o1 | 101% (inactive)
67 | COC(=O)Cc1ccc(NC(=S)NCc2ccc(Cl)cc2)cc1 | 84.8% (inactive)
68 | COc1cccc(/C=N\NC(=O)C2=NNC(=O)C2C)c1O (configuration not stated) | 45.9% (inactive)
69 | O=C(Nc1ccc2c(c1)OCCO2)c1ccncc1 | 100% (inactive)
70 | N=c1n(CCc2ccccc2)c2ccccc2n1Cc1ccccc1F | 3.71% (active)
71 | O=C1NC(=Nc2ccc(Cl)cc2)SC1Cc1cccc(Cl)c1Cl (configuration not stated) | 101% (inactive)
72 | S=C(NCc1ccc(Cl)cc1)NC12CC3CC(CC(C3)C1)C2 | 3.01% (active)
73 | CCN(CC)CCOc1ccc2c(c1)C(=NNC(=O)c1ccccn1)c1cc(OCCN(CC)CC)ccc1-2 | 0.37% (active)
74 | C[C@@H](O)c1nc2ccccc2n1N | 96% (inactive)
75 | CCCCC(C(=O)OCC(=O)c1ccc(OC)cc1)N1C(=O)c2ccccc2C1=O (configuration not stated) | 103% (inactive)

Row | Structure (SMILES) | viability
76 | CCCCN1C(=O)c2ccc(C(=O)Nc3ccc(S(=O)(=O)N(C)C)cc3)cc2C1=O | 93.3% (inactive)
77 | Cc1cc(NC(=O)CCC(=O)N(c2cccc(F)c2)C(C(=O)NC2CCCC2)c2ccncc2)no1 (configuration not stated) | 94.3% (inactive)
78 | Cc1cccc(N2CCN(C(=O)c3cnn4c(C(F)F)cc(-c5ccccc5)nc34)CC2)c1C | 2.3% (active)
79 | Cc1ccc(C(CC(=O)O)Nc2nc(N3CCCCC3)nc(N3CCCCC3)n2)cc1 (configuration not stated) | 97.6% (inactive)
80 | C=CCNC(=O)/C=C/c1ccc(C(C)C)cc1 | 90.7% (inactive)
81 | Cc1cc(C)cc(OCC(=O)Nc2nc3ccc([N+](=O)[O-])cc3s2)c1 | 109% (inactive)
82 | Cc1ccc2c(c1)C(c1ccccc1)N(C(=O)c1ccc(S(=O)(=O)N3CCOCC3)cc1)CC(=O)N2 (configuration not stated) | 94.9% (inactive)
83 | O=C(Cn1c(-c2ccccn2)nc2ccccc21)NCCN1CCOCC1 | 98.8% (inactive)
84 | CCC(C)N1C(=O)S/C(=C/c2ccc(Sc3nc4ccccc4[nH]3)o2)C1=O (configuration not stated) | 4.08% (active)
85 | COCCNc1nc(N)c([N+](=O)[O-])c(NCCO)n1 | 98.5% (inactive)
86 | O=C1CCCC2=C1C(c1ccccc1)n1c(s/c(=C/c3cccc(F)c3)c1=O)=N2 (configuration not stated) | 83.9% (inactive)
87 | CCc1cccc(C)c1NC(=O)COC(=O)Cc1ccsc1 | 80.8% (inactive)
88 | CCOc1ccc(C(=O)Nc2nccs2)cc1[N+](=O)[O-] | 94% (inactive)
89 | CN(c1ccccc1)S(=O)(=O)c1ccc(Cl)c(C(=O)NCCc2c[nH]c3ccccc23)c1 | 78.7% (inactive)
90 | COc1ccc(C(CCN(Cc2ccc(OC)c(OC)c2)C(=O)CCl)c2ccccc2)cc1 (configuration not stated) | 1.9% (active)
91 | Cc1nc(N2CCCC2C(=O)O)c2oc3ccccc3c2n1 (configuration not stated) | 95.6% (inactive)
92 | Cc1ccc(CCCOC(=O)C[N+]2(C)CCCC2)cc1 | 97% (inactive)
93 | Nc1c(C(=O)NCc2ccccc2)nnn1Cc1cccc(Cl)c1 | 25.6% (inactive)
94 | CC(=O)c1c(O)cc2n(c1=O)-c1ccc(Cl)cc1C2(C)C | 91.5% (inactive)
95 | CCN1CN(Cc2ccccc2)CNC1=S | 94.5% (inactive)
96 | CCOC(=O)c1ccccc1N1C(=O)C2Sc3[nH]c(=O)sc3C(/C=C/c3ccccc3)C2C1=O (configuration not stated) | 91.4% (inactive)
97 | CCOc1ccc(Br)cc1S(=O)(=O)Nc1cccc(S(=O)(=O)N(CC)CC)c1 | 96.4% (inactive)
